Test systems include NCI-H23 lung; NCI-H226 lung; NCI-H322M lung; HOP-62 NSCLC; NCI-H460 lung; HOP-92 NSCLC; NCI-H522 lung; A549/ATCC NSCLC; 786-0 renal; COLO 205 colon.
Holding throughout (experiment): NCI-60 one-dose screen, 48 h (100 = growth as untreated, 0 = no growth, -100 = all killed)
What all share (details): 10 µM unless noted

Compounds without any hit were thinned out: in the full panel of roughly 83,000, 20% have a hit.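 Note: values are percent growth. 100 is the growth of untreated cells, values between 100 and 0 indicate rising inhibition; between -100 and 0 indicates cell death.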 Values without a mark were called inactive. Active and inactive are the calls of the source. How the source made its calls: active means growth percent below 10; inactive means the rest.

Consider `C=CCCCCCCCCC(=O)OC(C)C`, for which the growth with NCI-H23 lung is 98.4%; in the experiment with NCI-H226 lung, 102%; in the experiment on NCI-H322M lung, 94%; with HOP-62 NSCLC, 97.5%; with NCI-H460 lung, 100%; with HOP-92 NSCLC, 82.3%. The growth in the experiment with NCI-H522 lung was 91.7%; in the experiment on A549/ATCC NSCLC it was 99.2%; in the experiment on 786-0 renal, 104%; in the experiment on COLO 205 colon, 105%.
Take `O=C(OCc1ccc2c(Cl)cc(Cl)c(O)c2n1)N1CCN(C(=O)c2cc3cc(F)ccc3[nH]2)CC1`: the growth in the experiment on NCI-H23 lung was 26.3%; in the experiment on NCI-H226 lung it was 2.12% (active); in the experiment with NCI-H322M lung, 33.5%; in the experiment with HOP-62 NSCLC, 6.32% (active); with NCI-H460 lung, 1.07% (active); in the experiment with HOP-92 NSCLC, 39.2%. For the same compound, the growth was -19.1% (active) in the experiment with NCI-H522 lung, 13.6% in the experiment with A549/ATCC NSCLC, 79.2% with 786-0 renal and 85.7% in the experiment with COLO 205 colon.
Take `CC(C)(C)c1cc(C(=O)Nc2cc3ccccc3cc2C(=O)NCCN)cc(C(C)(C)C)c1`: the growth in the experiment on NCI-H23 lung was -52.4% (active); with NCI-H226 lung, -51.9% (active); in the experiment with NCI-H322M lung it was -78.3% (active); with HOP-62 NSCLC, -80.8% (active); in the experiment on NCI-H460 lung, -70.4% (active); in the experiment with HOP-92 NSCLC, -70.3% (active). Moreover, the growth was -47.3% (active) in the experiment on NCI-H522 lung, -60.7% (active) in the experiment on A549/ATCC NSCLC, -92% (active) in the experiment with 786-0 renal and -80.9% (active) in the experiment on COLO 205 colon.
With `CCOC(=O)C(=Cc1ccccc1[N+](=O)[O-])C(=O)OCC`, the growth is 14.4% in the experiment with NCI-H23 lung; 42.3% in the experiment with NCI-H226 lung; 89.2% in the experiment on NCI-H322M lung; 27.3% in the experiment with HOP-62 NSCLC; 49.5% in the experiment on NCI-H460 lung; 9.84% (active) with HOP-92 NSCLC. The growth was -1.64% (active) in the experiment on NCI-H522 lung, 53.6% in the experiment on A549/ATCC NSCLC, 28.2% with 786-0 renal and -42.2% (active) in the experiment with COLO 205 colon.
On to `Nc1cc(N)c(N=Nc2ccc(S(=O)(=O)O)cc2)cc1N=Nc1ccc(-c2ccc(N=Nc3ccc(O)c(C(=O)O)c3)cc2)cc1`, for which the growth with NCI-H23 lung was 95.7%; in the experiment on NCI-H226 lung, 92.2%; in the experiment with NCI-H322M lung, 101%; in the experiment with HOP-62 NSCLC, 98.8%; with NCI-H460 lung, 105%; in the experiment with HOP-92 NSCLC, 108%. The growth was 98.2% in the experiment on NCI-H522 lung, 101% in the experiment on A549/ATCC NSCLC, 105% with 786-0 renal and 109% in the experiment with COLO 205 colon.
As to `C=C1C(=O)O[C@H]2[C@H]1CC/C(COC(=O)NCc1ccc(Cn3c(=O)sn(-c4ccc(Cl)cc4)c3=O)cc1)=C\CC[C@@]1(C)O[C@@H]21`, the growth with NCI-H23 lung is 94.9%; in the experiment on NCI-H226 lung, 87.4%; in the experiment with NCI-H322M lung, 104%; with HOP-62 NSCLC, 106%; in the experiment with NCI-H460 lung, 101%; in the experiment on HOP-92 NSCLC, 45.5%. Further, the growth in the experiment on NCI-H522 lung was -8.38% (active); in the experiment on A549/ATCC NSCLC it was 95.9%; with 786-0 renal, 70.8%; in the experiment on COLO 205 colon it was 24%.
On to `CCCCCCCCCCCCCCCCCCNC(=S)N/N=C/c1ccc(OC)c(OC)c1`, for which the growth in the experiment on NCI-H23 lung is 93.9%; with NCI-H226 lung, 99.2%; with NCI-H322M lung it was 98.7%; in the experiment on HOP-62 NSCLC, 98.6%; with NCI-H460 lung, 103%; in the experiment with HOP-92 NSCLC, 69.4%. Moreover, the growth in the experiment with NCI-H522 lung was 94.6%; with A549/ATCC NSCLC, 98.3%; with 786-0 renal, 102%; with COLO 205 colon it was 104%.
For the compound `Cc1cnc(N)nc1OCC(C)(C)CNC(=O)c1cccc(-c2ccc(S(=O)(=O)Nc3ccc4c(c3)N(C(=O)C3CC3)CCC4)cc2)c1`, the growth was 48.6% in the experiment with NCI-H23 lung; 59.3% in the experiment on NCI-H226 lung; 84.2% in the experiment with NCI-H322M lung; 59.7% with HOP-62 NSCLC; 53.9% with NCI-H460 lung; 53.5% with HOP-92 NSCLC. The growth in the experiment on NCI-H522 lung is 65.4%; in the experiment with A549/ATCC NSCLC, 49.9%; in the experiment with 786-0 renal, 90.6%; in the experiment with COLO 205 colon, 55.5%.
As to `Clc1ccc(/C=N/Nc2nc3ccccc3s2)c(Cl)c1`, the growth is 90.4% in the experiment on NCI-H23 lung; 100% in the experiment with NCI-H226 lung; 93.4% in the experiment on NCI-H322M lung; 87.9% with HOP-62 NSCLC; 41.8% in the experiment with NCI-H460 lung; 44.6% with HOP-92 NSCLC. The growth in the experiment with NCI-H522 lung was 97.2%; with A549/ATCC NSCLC it was 73.7%; in the experiment on 786-0 renal, 90.7%; in the experiment on COLO 205 colon, 88.4%.
On to `O=c1cc(-c2ccccc2)oc2cc(OCc3cn(Cc4ccc(F)cc4)nn3)cc(O)c12`, for which the growth is 45.8% [100 µM] with NCI-H23 lung; 60.9% [100 µM] in the experiment on NCI-H226 lung; 86.1% [100 µM] in the experiment with NCI-H322M lung; -28.5% [100 µM] (active) in the experiment with HOP-62 NSCLC; 71.4% [100 µM] with NCI-H460 lung; -3.35% [100 µM] (active) with HOP-92 NSCLC. Further, the growth in the experiment with NCI-H522 lung is 15.1% [100 µM]; with A549/ATCC NSCLC, 81.2% [100 µM]; in the experiment with 786-0 renal it was 2.24% [100 µM] (active); in the experiment with COLO 205 colon, 103% [100 µM].
Take `COc1ccc2[nH]c(C(=O)N3CCN(C(=O)OCc4ccc5c(Br)cc(Br)c(O)c5n4)CC3)cc2c1`: the growth in the experiment with NCI-H23 lung was -78.2% (active); in the experiment with NCI-H226 lung, -84.3% (active); in the experiment with NCI-H322M lung, -87.1% (active); with HOP-62 NSCLC it was -67% (active); in the experiment with NCI-H460 lung it was -60.3% (active); in the experiment on HOP-92 NSCLC, -83.9% (active). In addition, the growth in the experiment with NCI-H522 lung is -78.4% (active); in the experiment with A549/ATCC NSCLC it was -79.5% (active); in the experiment with 786-0 renal, -93% (active); with COLO 205 colon, -83.1% (active).
As for `Cc1ccc2c(c1)C(C)Cc1c(Cl)ncnc1N2C` (stereo not given), the growth in the experiment on NCI-H23 lung was 20.7%; in the experiment on NCI-H226 lung, -7.14% (active); with NCI-H322M lung it was 32.3%; in the experiment on HOP-62 NSCLC it was 17.5%; in the experiment with NCI-H460 lung, 30.6%; in the experiment with HOP-92 NSCLC it was 28.9%. For the same compound, the growth was 69% in the experiment with NCI-H522 lung, 16.4% with A549/ATCC NSCLC, 1.48% (active) with 786-0 renal and -56.1% (active) in the experiment on COLO 205 colon.
For `COc1cc2c(c(OC)c1OC)-c1ccc(NNC(N)=S)c(=O)cc1[C@@H](NC(C)=O)CC2`, the growth in the experiment with NCI-H23 lung is 5.07% (active); with NCI-H226 lung it was 27.9%; in the experiment on NCI-H322M lung, 64.9%; in the experiment with HOP-62 NSCLC, 32.7%; in the experiment with NCI-H460 lung, -3.14% (active); in the experiment with HOP-92 NSCLC, -6.59% (active). Further, the growth with NCI-H522 lung is -63.3% (active); in the experiment with A549/ATCC NSCLC, 15.7%; with 786-0 renal, 21.9%; in the experiment with COLO 205 colon it was -95.6% (active).
